The values that follow come from PubChem BioAssay AID488890 (Southern Research Specialized Biocontainment Screening …, 2010).

SMILES strings stand for the structures. The campaign covered roughly 320,000 compounds. About 1,300 (0.41%) were called active. Another 3% or so got no clear call; they are omitted. No rule for the calls is given here. These entries were drawn from the full list. Results with a measured potency or affinity are listed apart.

The assay is described as follows: growth inhibition of non-replicating M. tuberculosis (AID 488890).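 Also: plate controls were DMSO cells for no effect and high antibiotic wells for full effect.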 Particulars: Mycobacterium tuberculosis non-replicating, at 25 µM, stronger effect = higher value.
On to `CCCCCC(=O)Nc1ccc2ccccc2c1`, for which the inhibition turned out to be 58.5%.

Consider `CCC(=O)Nc1ccc2ccccc2c1`, for which the inhibition was 14.1%.

Consider `CCCCn1c(N)c(N(Cc2ccccc2OC)C(=O)c2ccc(N3CCCC3=O)cc2)c(=O)[nH]c1=O`, for which the inhibition is 18.9%.

`N#CCSc1ncccc1-c1nc2ccccc2[nH]1`: the inhibition was -0.28%.

Take `c1ccc(Nc2ccccc2)cc1`: the inhibition worked out at 6.24%.

`Cc1ccc(Nc2cccccc2=O)cc1`: the inhibition was found to be 16.8%.

In the case of `COc1ccc(Nc2cccccc2=O)cc1`, the inhibition came out at 3.01%.

`Cc1ccc(Nc2ccccc2)cc1`: the inhibition is 1.99%.

Consider `c1ccc(Nc2cccc3c(Nc4ccccc4)cccc23)cc1`, for which the inhibition turned out to be 42.5%.

Regarding `COc1ccc(Nc2ccccc2C(=O)O)cc1`, the inhibition came out at 3.87%.

Turning to `Nc1cccc(Nc2ccccc2)c1`, the inhibition was found to be 2.41%.

As for `Nc1ccccc1Nc1cccc(C(F)(F)F)c1`, the inhibition worked out at 47%.

`Cn1nc(C(=O)NNC(=O)c2cccc(Cl)c2)ccc1=O`: the inhibition worked out at 1.12%.

As to `O=S(=O)(NC1=NCCCCC1)c1cc(F)ccc1F`, the inhibition is -1.39%.

As for `CC1(C)Oc2ccc(C(=O)N/N=C/c3ccc(O)cc3)cc2NC1=O`, the inhibition amounted to 4.72%.

`CC(Sc1n[nH]c(N)n1)C(=O)Nc1cccc2ccccc12` (centres undefined): the inhibition is 11%.

As to `Cc1nn(-c2ccccc2)c(C)c1/C=N/NC(=O)c1cc(-c2cccs2)[nH]n1`, the inhibition was 47.5%.

On to `O=C(Nc1cccc(Br)c1)c1ccc2nc(N3C(=O)CCC3=O)sc2c1`, for which the inhibition was found to be 3.99%.

For `Nc1c(C(=O)c2ccccc2)sc(Nc2ccccc2)c1S(=O)(=O)c1ccccc1`, the inhibition is 12.2%.

For the molecule `COCCCC1CCN(C(=O)C2CCC(=O)N(C3CCCC3)C2)CC1` (centres undefined), the inhibition is -6.84%.

With `CCNc1nc(=S)nc(NC(C)C)[nH]1`, the inhibition was -23%.

As to `CC(=O)Nc1ccc(C(=O)OCc2ccc(F)cc2Cl)cc1`, the inhibition was found to be 50%.

With `COc1ccc(NC(=O)/C(C#N)=C/c2c(C)nn(-c3ccc(F)cc3)c2Cl)cc1OC`, the inhibition was found to be 9.54%.

Consider `CCN(CC)S(=O)(=O)c1ccc(N2CC(C(=O)NCCc3ccc(Cl)cc3)CC2=O)cc1` (centres undefined), for which the inhibition came to 28.6%.

As to `O=C(N/N=C/c1ccccc1)c1c(O)c2ccccc2[nH]c1=O`, the inhibition turned out to be 58.7%.

`O=C(N/N=C/c1ccc(F)cc1)c1c(O)c2ccccc2[nH]c1=O`: the inhibition came out at 25.9%.

With `Cc1ccc(NC(=S)N(CCCN2CCOCC2)Cc2cccnc2)cc1C`, the inhibition is -0.2%.

As for `CSCCC(NC(=O)OCc1ccccc1)C(=O)O` (centres undefined), the inhibition is -8.32%.

Turning to `Cc1ccc(SCC(=O)c2cc(C)c(O)c(C)c2)cc1`, the inhibition came to 0.12%.

As for `O=c1cc(-c2ccccc2Cl)oc2cccc(O)c12`, the inhibition is -8.34%.

With `O=c1cc(-c2ccccc2Cl)oc2c(Br)ccc(O)c12`, the inhibition is -2.73%.

Consider `Nc1ccc2oc(-c3ccccc3Cl)cc(=O)c2c1O`, for which the inhibition is -0.76%.

Consider `Nc1ccc(O)c2c(=O)cc(-c3ccccc3Cl)oc12`, for which the inhibition was -0.68%.

For `COc1ccc(-c2[nH]nc3c2C(c2ccc(OC(=O)N4CCOCC4)cc2)C(C#N)=C(N)O3)cc1` (centres undefined), the inhibition came out at 13.2%.

What is called inhibition is the relative decrease from the control value, in per cent.
